RORgamma inh: qHTS for inhibitors of ROR gamma transcriptional activity. 310,000 compounds, 5.4% hits. AID 2551, 2010. Drosophila S2 Gal4-RORgamma UAS-luciferase reporter, 20 h. Nuclear receptor ROR-gamma (Mus musculus), P51450. Potency, µM (top dose mostly 53.6 µM), most hits filed as inhibitors; note: nearly all actives have a fitted effect of over 60% in size
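Compounds are pin-transferred onto Drosophila Schneider cells expressing a copper-inducible Gal4–ROR gamma transactivation domain fusion. After 1 hr, copper sulfate is added to 700 uM final; luciferase is read 20 hr later.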
Gal4-VP16 FLuc: VP16 counterscreen qHTS for inhibitors of ROR gamma transcriptional activity. Drosophila S2 Gal4-VP16 UAS-luciferase, luminescence, 20 h. Potency, µM (top dose mostly 53.6 µM), most hits filed as inhibitors. 310,000 compounds, 3.5% hits. AID 2546, 2010;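 note: Gal4-VP16 expression switched on by copper sulfate through the metallothionein promoter; nearly all actives have a fitted effect of over 50% in size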
MBNL1 CUG block: qHTS Assay for Inhibitors of MBNL1-poly(CUG) RNA binding; Muscleblind-like protein 1 (Homo sapiens), Q9NR56; TR-FRET MBNL1-His/biotin-(CUG)12 binding, 665/545 ratio; Potency, µM (highest dose often 57.5 µM), usual class: inhibitors; 280,000 compounds, 0.036% hits; active = well fitted inhibition curve with a large enough effect in the signal ratio, with a control signal flat, not every such curve was filed as active; inconclusive = small, poorly fitted or top-dose-only effect, or effect the other way, or a change in a side signal; inactive = no such curve, though single readings can be large or run the other way; the % refers to the signal ratio
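Ratiometric TR-FRET (665 over 545 nm, excitation 340 nm) tracks disruption of MBNL1-His/biotin-(CUG)12 complex after 60 min at room temperature, with compounds at 92 nM to 58 uM final.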
Six1-Eya2 blk: qHTS Assay for Inhibitors of the Six1/Eya2 Interaction; AlphaScreen GST-Six1/His-Eya2 binding, biochemical; hits give low values; activity change, % (test concentration not listed); 360,000 compounds, 0.56% hits; in the data active = activity change below about -65%; inconclusive = mostly about -30% to -63%
Target sequence (O00167 whole entry, looked up): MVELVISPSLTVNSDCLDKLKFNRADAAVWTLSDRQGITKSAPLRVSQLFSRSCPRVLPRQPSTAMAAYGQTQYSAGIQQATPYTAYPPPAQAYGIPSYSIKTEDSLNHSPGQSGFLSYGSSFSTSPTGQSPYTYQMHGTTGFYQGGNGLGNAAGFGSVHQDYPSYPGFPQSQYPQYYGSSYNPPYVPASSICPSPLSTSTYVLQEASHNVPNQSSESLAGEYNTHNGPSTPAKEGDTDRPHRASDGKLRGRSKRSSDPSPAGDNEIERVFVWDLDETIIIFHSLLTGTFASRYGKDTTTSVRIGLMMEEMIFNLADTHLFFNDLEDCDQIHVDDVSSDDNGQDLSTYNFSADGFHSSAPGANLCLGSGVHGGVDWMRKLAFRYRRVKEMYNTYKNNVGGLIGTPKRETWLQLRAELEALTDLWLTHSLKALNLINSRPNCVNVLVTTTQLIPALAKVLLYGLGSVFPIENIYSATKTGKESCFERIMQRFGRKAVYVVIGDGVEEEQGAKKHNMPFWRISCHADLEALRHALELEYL
Target sequence (Q15475 whole entry, looked up): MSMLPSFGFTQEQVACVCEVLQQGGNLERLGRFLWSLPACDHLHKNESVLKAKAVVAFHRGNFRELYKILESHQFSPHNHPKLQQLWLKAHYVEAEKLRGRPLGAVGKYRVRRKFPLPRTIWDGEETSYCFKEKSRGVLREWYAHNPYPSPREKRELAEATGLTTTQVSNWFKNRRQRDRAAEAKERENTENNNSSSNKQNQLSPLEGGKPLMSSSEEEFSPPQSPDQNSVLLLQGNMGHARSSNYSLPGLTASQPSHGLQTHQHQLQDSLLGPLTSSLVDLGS
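Six1/Eya2 binding was read as AlphaScreen signal after compounds were pinned into GST-Six1 plus His-tagged Eya2 (5X stock 250/500 nM) in pH 8.0 Tris/NaCl/TCEP buffer, beads added, then incubated 1 h, 37 C, dark.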
CBFb RUNX1 block: qHTS Assay for Compounds Blocking the Interaction Between CBF-beta and RUNX1 for the Treatment of Acute Myeloid Leukemia; AlphaScreen CBFb-His/RUNX1-biotin binding, biochemical; Potency, µM (top dose mostly 59.8 µM), most hits filed as inhibitors; 230,000 tested, under 10 active; AID 1477, 2009
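AlphaScreen proximity signal reports loss of binding between His-tagged CBF-beta and biotin-labelled RUNX1, each at 30 nM. Proteins are pre-associated for 20 minutes, compounds added for 15 minutes, then beads for 90 minutes, all at ambient temperature.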
CtBP-E1A inh: qHTS Assay for Inhibitors of the CtBP/E1A Interaction; AID 651724, 2012; CtBP / adenovirus E1A interaction (AlphaScreen); AlphaScreen GST-E1A/His-CtBP binding, 1536-well; hits give low values; 340,000 compounds, 0.49% hits; activity change, % (concentration not given with the values); in the data active = activity change below about -65%; inconclusive = mostly about -30% to -63%
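Protein mix (5X: 125 nM each GST-E1A, His-CtBP) was incubated with pinned compound 2 h at 37 deg C in dark, in 50 mM Tris pH 8.0 buffer with 300 mM NaCl. Glutathione donor and nickel acceptor beads followed; AlphaScreen signal read after 1 h.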
Numbers stand for hits; [ ] = another dose, or the depositor's remark. A selection: hits, their analogues and other compounds. The true share with any hit is near 5.5%. Unless noted, calls come from the whole dose curve; as a rule, active = well fitted curve in the direction sought with a large enough effect; inconclusive = small, poorly fitted or top-dose-only effect, or another doubt; inactive = no such curve, though single readings can be large; an effect the other way counts as inactive or inconclusive.

For CCNc1nc(NCC)nc(N(C#N)C(C)C)n1 the results were RORgamma inh inactive, Gal4-VP16 FLuc inactive, MBNL1 CUG block inactive, Six1-Eya2 blk inactive, CBFb RUNX1 block inactive and CtBP-E1A inh inactive.
C/C(=C\C(=O)c1ccccc1)Nc1ccc(O)cc1 was read as RORgamma inh inconclusive, Gal4-VP16 FLuc inactive, MBNL1 CUG block inconclusive, Six1-Eya2 blk inconclusive, CBFb RUNX1 block inconclusive and CtBP-E1A inh inactive.
For Oc1ccc(/C=N/Nc2ccc(C(F)(F)F)cn2)c(O)c1 the results were RORgamma inh inconclusive, Gal4-VP16 FLuc inactive and MBNL1 CUG block inactive.
For N#Cc1c(F)cccc1NCc1cccs1 the results were RORgamma inh inactive, Gal4-VP16 FLuc inactive, MBNL1 CUG block inactive, Six1-Eya2 blk inactive, CBFb RUNX1 block inactive and CtBP-E1A inh inactive.
Cn1ncc2c(NNC(=O)c3ccccc3Cl)ncnc21 was read as RORgamma inh 1µM, Gal4-VP16 FLuc inconclusive, MBNL1 CUG block inactive, Six1-Eya2 blk inactive, CBFb RUNX1 block inactive and CtBP-E1A inh inactive.
`CC(=O)NNC(=S)NCCc1ccccc1` gave RORgamma inh 11µM, Gal4-VP16 FLuc inactive, MBNL1 CUG block inactive, Six1-Eya2 blk inactive, CBFb RUNX1 block inactive and CtBP-E1A inh inactive.
`Cc1ccc(-c2nc3ccccn3c2NC(=O)c2ccco2)cc1` gave RORgamma inh 40µM, Gal4-VP16 FLuc inactive, MBNL1 CUG block inconclusive, Six1-Eya2 blk inactive, CBFb RUNX1 block inactive and CtBP-E1A inh inactive.
`Cc1ccc(CN2CCN(C(=O)CCC(=O)Nc3nnc(C(C)C)s3)CC2)c(C)c1` gave RORgamma inh inactive, Gal4-VP16 FLuc inactive, MBNL1 CUG block inactive, Six1-Eya2 blk inactive and CtBP-E1A inh inactive.
For COC(=O)[C@]12CCCCC=C1N(Cc1ccc3c(c1)OCO3)C(=O)[C@H](CC(=O)N1CCN(C(=O)c3ccco3)CC1)C2 the results were Six1-Eya2 blk inactive and CtBP-E1A inh inactive.
CC(=O)c1ccc(OCc2nnn(CC(=O)NS(=O)(=O)Cc3ccccc3)c2-c2ccccc2)cc1 was read as Six1-Eya2 blk inactive and CtBP-E1A inh inactive.
Screening Cc1cccc(C#Cc2ccccc2)n1 returned RORgamma inh 14µM, Gal4-VP16 FLuc inconclusive, Six1-Eya2 blk inconclusive, CBFb RUNX1 block inactive and CtBP-E1A inh inactive.
`Nc1nonc1-n1nnc(C(=O)N/N=C/c2ccncc2)c1CSc1ccccc1` gave RORgamma inh inactive, Gal4-VP16 FLuc inconclusive, MBNL1 CUG block inactive, Six1-Eya2 blk inactive and CtBP-E1A inh inactive.
Screening Fc1ccccc1CNc1ncnc2sccc12 returned RORgamma inh inconclusive, Gal4-VP16 FLuc inconclusive, MBNL1 CUG block inactive, Six1-Eya2 blk inactive and CtBP-E1A inh inactive.
For S=C(NCc1ccco1)Nc1ccc(Oc2ccccc2)cc1 the results were RORgamma inh 6.3µM, Gal4-VP16 FLuc inconclusive, MBNL1 CUG block inactive, Six1-Eya2 blk inactive and CBFb RUNX1 block inconclusive.
For CCn1cc(C(=O)NC2CCCc3c2cnn3-c2cccc(C)c2C)cn1 (stereo unspecified) the results were RORgamma inh inactive, Gal4-VP16 FLuc 1.3µM and MBNL1 CUG block inactive.
Screening COCC(=O)N1CCC[C@@]2(CCN(Cc3ccccc3)C2)C1 returned RORgamma inh inactive and Gal4-VP16 FLuc inactive.
`COc1cc(/C=N/Nc2ccccn2)cc(OC)c1O` gave RORgamma inh inconclusive, Gal4-VP16 FLuc inconclusive, MBNL1 CUG block inconclusive, Six1-Eya2 blk inactive, CBFb RUNX1 block inactive and CtBP-E1A inh inactive.
Screening C[C@H](CO)N1C[C@H](C)[C@@H](CN(C)Cc2ccc(C(=O)O)cc2)Oc2c(NS(=O)(=O)c3cccs3)cccc2C1=O returned Six1-Eya2 blk inactive and CtBP-E1A inh inactive.
CCCn1c(N)c(C(=O)CSc2nc3ccccc3c(=O)n2Cc2ccccc2)c(=O)[nH]c1=O was read as RORgamma inh 5µM, Gal4-VP16 FLuc inconclusive, MBNL1 CUG block inactive, Six1-Eya2 blk inactive, CBFb RUNX1 block inactive and CtBP-E1A inh inactive.
